Assay results published in article PMC7862700, “An all-to-all approach to the identification of sequence-specific readers for epigenetic DNA modifications on cytosine”.

What was measured:
Assay in all cases: DAPPL (digital affinity profiling via proximity ligation, sequencing); 10 mM Tris-HCl pH 7.5, 50 mM NaCl, 1 mM DTT, 4% glycerol, room temperature, 30 min; GST-TFs on glutathione beads, 16-mer random dsDNA library, 0.1% formaldehyde crosslink after washing; high values mean tight binding
Details in all cases: protein: recombinant; tags: N-terminal GST; dsDNA, one strand shown
ERF = target: T1, ERF (Homo sapiens, UniProt P50548 1-548)
T1 sequence: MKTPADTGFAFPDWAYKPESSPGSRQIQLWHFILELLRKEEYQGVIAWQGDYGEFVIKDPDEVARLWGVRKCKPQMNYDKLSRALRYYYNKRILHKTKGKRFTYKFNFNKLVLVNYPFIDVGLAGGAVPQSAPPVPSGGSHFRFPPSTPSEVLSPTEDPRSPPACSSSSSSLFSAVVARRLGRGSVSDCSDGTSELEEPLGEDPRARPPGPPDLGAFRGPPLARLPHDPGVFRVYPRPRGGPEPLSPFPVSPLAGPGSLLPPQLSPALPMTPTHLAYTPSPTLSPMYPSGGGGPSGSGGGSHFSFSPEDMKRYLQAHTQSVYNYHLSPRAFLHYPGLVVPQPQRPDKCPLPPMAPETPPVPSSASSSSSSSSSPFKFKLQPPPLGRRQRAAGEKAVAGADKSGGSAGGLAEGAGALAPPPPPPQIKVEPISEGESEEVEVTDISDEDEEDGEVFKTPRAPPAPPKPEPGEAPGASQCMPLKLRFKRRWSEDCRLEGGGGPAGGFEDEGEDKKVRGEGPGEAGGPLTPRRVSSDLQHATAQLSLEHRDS
Method in brief: (§1)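 Pools were built from human transcription factors expressed in yeast as GST fusions, captured on glutathione beads and DNA-barcoded, along with a tag-only sample. Incubation with 200 nmole of a 16-mer random double-stranded DNA library lasted 30 min at room temperature in Tris/NaCl/DTT/glycerol buffer, and was followed by washing, 0.1% formaldehyde crosslinking, proximity ligation, PCR amplification and Illumina NextSeq500 sequencing. Binding signal is the quotient of each hexamer's read frequency for a factor and its frequency for the tag-only sample.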

ETV3L = target: T2, ETV3L (Homo sapiens, UniProt Q6ZN32 1-361)
T2 sequence: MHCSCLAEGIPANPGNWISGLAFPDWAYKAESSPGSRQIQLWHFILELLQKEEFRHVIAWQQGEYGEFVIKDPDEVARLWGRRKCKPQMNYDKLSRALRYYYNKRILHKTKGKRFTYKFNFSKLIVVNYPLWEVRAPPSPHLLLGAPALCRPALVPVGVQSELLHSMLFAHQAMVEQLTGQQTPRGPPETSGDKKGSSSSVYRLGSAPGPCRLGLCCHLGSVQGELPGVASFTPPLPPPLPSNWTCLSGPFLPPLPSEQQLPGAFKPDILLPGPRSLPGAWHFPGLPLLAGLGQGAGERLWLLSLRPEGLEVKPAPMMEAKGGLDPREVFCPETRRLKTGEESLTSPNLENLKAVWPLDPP
Method in brief: as §1

ETS2 = target: T3, ETS2 (Homo sapiens, UniProt P15036 1-469)
T3 sequence: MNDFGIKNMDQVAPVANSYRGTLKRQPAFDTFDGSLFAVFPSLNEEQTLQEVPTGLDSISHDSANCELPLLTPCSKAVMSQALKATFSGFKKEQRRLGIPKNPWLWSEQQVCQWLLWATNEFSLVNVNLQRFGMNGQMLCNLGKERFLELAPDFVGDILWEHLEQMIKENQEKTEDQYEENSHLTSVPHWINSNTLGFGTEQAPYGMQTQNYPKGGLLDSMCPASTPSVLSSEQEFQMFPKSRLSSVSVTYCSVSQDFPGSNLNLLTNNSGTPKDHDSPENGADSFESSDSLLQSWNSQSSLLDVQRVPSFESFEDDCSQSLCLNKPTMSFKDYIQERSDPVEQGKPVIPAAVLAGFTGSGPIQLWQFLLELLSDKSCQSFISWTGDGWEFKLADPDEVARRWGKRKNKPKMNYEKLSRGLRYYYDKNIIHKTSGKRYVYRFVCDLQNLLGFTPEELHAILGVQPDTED
Method in brief: as §1

SPDEF = target: T4, SPDEF (Homo sapiens, UniProt O95238 1-335)
T4 sequence: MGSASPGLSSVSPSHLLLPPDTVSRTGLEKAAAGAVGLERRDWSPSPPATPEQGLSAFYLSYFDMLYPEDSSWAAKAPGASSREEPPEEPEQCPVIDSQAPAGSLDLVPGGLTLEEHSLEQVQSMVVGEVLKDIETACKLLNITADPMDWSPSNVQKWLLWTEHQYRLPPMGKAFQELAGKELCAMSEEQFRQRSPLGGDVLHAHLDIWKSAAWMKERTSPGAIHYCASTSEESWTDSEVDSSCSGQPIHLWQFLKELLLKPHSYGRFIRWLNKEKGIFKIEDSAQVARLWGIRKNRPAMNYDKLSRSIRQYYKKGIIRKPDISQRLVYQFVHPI
Method in brief: as §1

ETV7 = target: T5, ETV7 (Homo sapiens, UniProt Q9Y603 1-341)
T5 sequence: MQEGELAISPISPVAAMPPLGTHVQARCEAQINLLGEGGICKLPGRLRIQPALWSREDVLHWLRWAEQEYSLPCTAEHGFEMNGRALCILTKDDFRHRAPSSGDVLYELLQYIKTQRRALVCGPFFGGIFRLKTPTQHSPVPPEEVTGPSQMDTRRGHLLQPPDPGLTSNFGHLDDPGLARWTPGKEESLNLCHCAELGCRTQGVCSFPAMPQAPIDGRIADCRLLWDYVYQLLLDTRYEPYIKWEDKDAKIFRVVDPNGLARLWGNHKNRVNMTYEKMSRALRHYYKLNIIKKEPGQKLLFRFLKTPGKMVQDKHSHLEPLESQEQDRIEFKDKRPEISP
Method in brief: as §1

ELF5 = target: T6, ELF5 (Homo sapiens, UniProt Q9UKW6-2 1-255)
T6 sequence: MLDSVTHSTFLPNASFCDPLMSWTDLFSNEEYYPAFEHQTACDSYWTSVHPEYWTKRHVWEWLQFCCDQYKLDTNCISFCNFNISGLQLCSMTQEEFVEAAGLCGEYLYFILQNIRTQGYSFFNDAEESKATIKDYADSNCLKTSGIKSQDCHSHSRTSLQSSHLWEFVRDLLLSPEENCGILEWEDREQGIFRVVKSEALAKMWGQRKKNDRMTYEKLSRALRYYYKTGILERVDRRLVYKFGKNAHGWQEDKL
Method in brief: as §1

ETV3 = target: T7, ETV3 (Homo sapiens, UniProt P41162-2 1-143)
T7 sequence: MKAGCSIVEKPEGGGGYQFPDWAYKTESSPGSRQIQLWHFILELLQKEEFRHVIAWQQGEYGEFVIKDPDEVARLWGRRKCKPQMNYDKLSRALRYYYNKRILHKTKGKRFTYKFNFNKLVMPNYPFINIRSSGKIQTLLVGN
Method in brief: as §1

ETV6 = ETV6 (Homo sapiens, UniProt P41212 1-452)
ETV6, sequence (P41212 whole entry): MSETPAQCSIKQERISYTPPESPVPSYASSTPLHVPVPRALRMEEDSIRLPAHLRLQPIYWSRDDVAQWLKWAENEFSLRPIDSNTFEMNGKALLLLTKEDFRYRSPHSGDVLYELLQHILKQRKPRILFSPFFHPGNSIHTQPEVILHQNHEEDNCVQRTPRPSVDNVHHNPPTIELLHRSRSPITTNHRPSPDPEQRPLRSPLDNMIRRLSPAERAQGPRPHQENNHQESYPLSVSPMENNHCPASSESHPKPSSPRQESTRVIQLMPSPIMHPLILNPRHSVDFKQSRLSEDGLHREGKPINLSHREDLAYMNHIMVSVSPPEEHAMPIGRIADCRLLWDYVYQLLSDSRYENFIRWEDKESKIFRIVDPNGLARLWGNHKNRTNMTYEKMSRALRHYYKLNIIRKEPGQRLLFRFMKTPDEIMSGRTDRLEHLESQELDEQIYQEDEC
Method in brief: as §1

| Sequence | binding signal (ERF) | binding signal (ETV3L) | binding signal (ETS2) | binding signal (SPDEF) | binding signal (ETV7) | binding signal (ELF5) | binding signal (ETV3) | binding signal (ETV6) |
| --- | --- | --- | --- | --- | --- | --- | --- | --- |
| TTACCC | 1.35 fold enrichment (6-mer frequency, TF over GST control) | 1.26 fold enrichment (6-mer frequency, TF over GST control) | 1.42 fold enrichment (6-mer frequency, TF over GST control) | 1.33 fold enrichment (6-mer frequency, TF over GST control) | 1.41 fold enrichment (6-mer frequency, TF over GST control) | 1.43 fold enrichment (6-mer frequency, TF over GST control) | 1.35 fold enrichment (6-mer frequency, TF over GST control) | 1.29 fold enrichment (6-mer frequency, TF over GST control) |
| CTAGGT | 1.03 fold enrichment (6-mer frequency, TF over GST control) | 1.16 fold enrichment (6-mer frequency, TF over GST control) | 1.11 fold enrichment (6-mer frequency, TF over GST control) | 1.17 fold enrichment (6-mer frequency, TF over GST control) | 1.1 fold enrichment (6-mer frequency, TF over GST control) | 1.01 fold enrichment (6-mer frequency, TF over GST control) | 1.14 fold enrichment (6-mer frequency, TF over GST control) | 1.11 fold enrichment (6-mer frequency, TF over GST control) |
| CTGCTT | 1.67 fold enrichment (6-mer frequency, TF over GST control) | 1.7 fold enrichment (6-mer frequency, TF over GST control) | 1.63 fold enrichment (6-mer frequency, TF over GST control) | 1.67 fold enrichment (6-mer frequency, TF over GST control) | 1.57 fold enrichment (6-mer frequency, TF over GST control) | 1.64 fold enrichment (6-mer frequency, TF over GST control) | 1.75 fold enrichment (6-mer frequency, TF over GST control) | 1.71 fold enrichment (6-mer frequency, TF over GST control) |
| TTAGCT | 1.2 fold enrichment (6-mer frequency, TF over GST control) | 1.16 fold enrichment (6-mer frequency, TF over GST control) | 1.26 fold enrichment (6-mer frequency, TF over GST control) | 1.08 fold enrichment (6-mer frequency, TF over GST control) | 1.17 fold enrichment (6-mer frequency, TF over GST control) | 1.13 fold enrichment (6-mer frequency, TF over GST control) | 1.19 fold enrichment (6-mer frequency, TF over GST control) | 1.26 fold enrichment (6-mer frequency, TF over GST control) |
| TCATAT | 1.22 fold enrichment (6-mer frequency, TF over GST control) | 1.3 fold enrichment (6-mer frequency, TF over GST control) | 1.27 fold enrichment (6-mer frequency, TF over GST control) | 1.23 fold enrichment (6-mer frequency, TF over GST control) | 1.05 fold enrichment (6-mer frequency, TF over GST control) | 1.19 fold enrichment (6-mer frequency, TF over GST control) | 1.26 fold enrichment (6-mer frequency, TF over GST control) | 1.24 fold enrichment (6-mer frequency, TF over GST control) |
| GTATCT | 1.16 fold enrichment (6-mer frequency, TF over GST control) | 1.16 fold enrichment (6-mer frequency, TF over GST control) | 1.05 fold enrichment (6-mer frequency, TF over GST control) | 1.14 fold enrichment (6-mer frequency, TF over GST control) | 1.14 fold enrichment (6-mer frequency, TF over GST control) | 1.18 fold enrichment (6-mer frequency, TF over GST control) | 1.13 fold enrichment (6-mer frequency, TF over GST control) | 1.19 fold enrichment (6-mer frequency, TF over GST control) |
| ACGAAA | 1.34 fold enrichment (6-mer frequency, TF over GST control) | 1.13 fold enrichment (6-mer frequency, TF over GST control) | 1.15 fold enrichment (6-mer frequency, TF over GST control) | 1.18 fold enrichment (6-mer frequency, TF over GST control) | 1.23 fold enrichment (6-mer frequency, TF over GST control) | 1.09 fold enrichment (6-mer frequency, TF over GST control) | 1.03 fold enrichment (6-mer frequency, TF over GST control) | 1.13 fold enrichment (6-mer frequency, TF over GST control) |
